# Assay results reported in PubChem BioAssay (NCI).
# About 83,000 compounds went through this panel and 20% of them were active in at least one assay; those are over-represented in the sample as a whole.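 Compound tested at a single concentration for 48 hours in 96-well plates; a percent growth value below 10 was scored as active.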 Unmarked numbers belong to inactive results. Activity calls are given as the source filed them.
# System: T-47D breast
# Assay: NCI-60 one-dose screen, 48 h (100 = growth as untreated, 0 = no growth, -100 = all killed)
# Details: 10 µM unless noted
row,SMILES,growth
1,COC(=O)[C@@H](NC(=O)[C@@H](OC)[C@@H]1Cc2cc3cc(OC4CC(OC5CC(O)C(O)C(C)O5)C(O)C(C)O4)c(C)c(O)c3c(O)c2C(=O)[C@H]1OC1CC(OC2CC(OC3CC(C)(O)C(O)C(C)O3)C(O)C(C)O2)C(O)C(C)O1)C(C)C (stereo not given in full),10.2%
2,Nc1c2c(c(O)c3c1=C(CO)C=N3)=NCCS2=O (stereo not given),-42.6% (active)
3,C=CC[n+]1c(/C=C2\Sc3ccccc3N2C)sc(-c2ccccc2)c1-c1ccccc1,5.7% (active)
4,CC1(C=O)NC(=O)NC1=O (stereo not given),95.2%
5,COc1cc2c3c(c1)nc(C)n3CCC2,95.8%
6,COc1cc2c(Oc3ccc4[nH]c(C)cc4c3F)ncnc2cc1OCCCN1CCCC1,82.5%
7,CCc1nc2cc(/C=C/C(=O)NO)c(F)cc2c(=O)n1CCc1ccccc1,-0.665% (active)
8,CCc1cc2c(c3ccc(C(=O)CBr)cc13)CCCC2,71.2%
9,COc1cc(F)c(F)c(Nc2ccc(I)cc2F)c1NS(=O)(=O)C1(C[C@H](O)CO)CC1,22.6%
10,C=CC(=O)Nc1cc2c(Nc3ccc(F)c(Cl)c3)ncnc2cc1C#CC(C)(C)N1CCN(C)CC1,-81.5% (active)
11,CN1CC[C@H](c2c(O)cc(O)c3c(=O)cc(-c4ccccc4Cl)oc23)[C@H](O)C1,0.506% (active)
12,COc1cc2ncnc(Nc3ccc(F)c(Cl)c3)c2cc1NC(=O)/C=C/CN1CCCCC1,-63% (active)
13,O=C(c1ccccc1)C(c1ccccc1)N1CCOCC1 (stereo not given),98.8%
14,COc1ccc(CCCc2c3[n+](cc4c(OC)c(OC)ccc24)CCc2cc4c(cc2-3)OCO4)cc1,15.6%
15,CCn1c(-c2nonc2N)nc2c(C#CC(C)(C)O)ncc(OC[C@H]3CCCNC3)c21,66.7%
16,COc1ccc(C2CC(=O)c3c(O)c(OC)c(OC)c(OC)c3O2)cc1O (stereo not given),65.9%
17,NC1(c2ccc(-c3nc4ccn5c(=O)[nH]nc5c4cc3-c3ccccc3)cc2)CCC1,-70.4% (active)
18,CCc1nc(C(N)=O)c(Nc2ccc(N3CCC(N4CCN(C)CC4)CC3)c(OC)c2)nc1NC1CCOCC1,65.1%

row,SMILES,growth
1,CC(C)(C)c1ccc(Cn2cc(CSc3nc4ccccc4s3)nn2)cc1,73.4%
2,COCC(=O)NC/C=C/c1ccc2ncnc(Nc3ccc(Oc4ccc(C)nc4)c(C)c3)c2c1,-0.662% (active)
3,COc1ccc(-n2c(=O)c3ccccc3n(Cc3ccc(C(=O)NO)cc3)c2=O)cc1,5.48% (active)
4,CC(=O)C(C(C)=O)C(c1ccccc1)C(C(C)=O)C(C)=O,102%
5,Cc1cc2c(F)c(Oc3ncnn4cc(OC[C@@H](C)OC(=O)[C@H](C)N)c(C)c34)ccc2[nH]1,70.5%
6,O=C(Cn1cncn1)Nc1ccc(-c2nc3ccccc3s2)cc1,64.9%
7,COc1ccc(-c2cc3c(C)nc(N)nc3n(C3CCC(OCCO)CC3)c2=O)cn1 (stereo not given),-50.5% (active)
8,COc1cc(OC)c(/C=C/S(=O)(=O)Cc2ccc(OC)c(NCC(=O)O)c2)c(OC)c1,52.7%
9,C=CC(=O)N(C)[C@H]1C[C@H]2OC(C)(C1OC)n1c3ccccc3c3c4c(c5c6ccccc6n2c5c31)C(=O)NC4 (stereo not given in full),16.5%
10,O=C1C=CC2(NN=C(c3ccccc3)N2c2cccc(Cl)c2)c2cccc(O)c21 (stereo not given),101%
11,COC(=O)[C@@H](OC)[C@@H]1Cc2cc3cc(OC4CC(OC5CC(O)C(O)C(C)O5)C(O)C(C)O4)c(C)c(O)c3c(O)c2C(=O)[C@H]1OC1CC(OC2CC(OC3CC(C)(O)C(O)C(C)O3)C(O)C(C)O2)C(O)C(C)O1 (stereo not given in full),4% (active)
12,O=C(O)c1ccc(Nc2ncc3c(n2)-c2ccc(Cl)cc2C(c2c(F)cccc2F)=NC3)cc1,47.5%
13,CC(C)Nc1cc(-c2c[nH]c(C(=O)N[C@H](CO)c3cccc(Cl)c3)c2)c(Cl)cn1,34.7%
14,CCN(CC)CCNC(=O)c1c(C)[nH]c(/C=C2\C(=O)Nc3ccc(F)cc32)c1C,80.4%
15,COc1cccc2cc(-c3nc(C4CCC(C(=O)O)CC4)n4ncnc(N)c34)[nH]c12 (stereo not given),-30.2% (active)
16,O=C(c1ccc(/C=C/c2n[nH]c3ccccc23)cc1)N1CCNCC1,84.1%
17,COc1cc(-c2nc(C(=O)NCC(=O)O)nn2-c2ccc(Cl)cc2)cc(OC)c1OC,99.5%
